Rows were chosen to be rich in hits. Some 11% of all compounds tested hit in one or more screens of this group.
JMJD2A Tudor inh = qHTS Assay for Inhibitors of JMJD2A-Tudor Domain | AlphaScreen JMJD2A-Tudor / H3K4me3 peptide binding | Potency, µM (series often up to 114 µM), for inactives: at the highest dose activity change, negative = inhibition, most hits filed as inhibitors | Lysine-specific demethylase 4A (Homo sapiens), O75164 | hit rate 4.4% among 390,000; also: % is scaled to controls: 0 for no effect and ±100 for the full control effect; nearly all actives have a fitted effect of over 50% in size
VDR inh = Inhibitors of the vitamin D receptor (VDR): qHTS | Vitamin D3 receptor (Homo sapiens), P11473 | VDR-SRC2-3 peptide fluorescence polarization, 2 h | Potency, µM, for the others: max response, negative = inhibition, hits mostly inhibitors | hit rate 0.93% among 400,000 | AID 504847, 2011; also: % is scaled to controls: 0 for no effect and ±100 for the full control effect
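Fluorescence polarization assay of small-molecule disruption of VDR binding to coregulator peptide SRC2-3. Compounds and controls pin-transferred, then read after 2 h incubation at ambient room temperature.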
G9a block = qHTS Assay for Inhibitors of Histone Lysine Methyltransferase G9a; Histone-lysine N-methyltransferase EHMT2 (Homo sapiens), Q96KQ7; G9a H3K9 monomethylation, AlphaScreen, 2 h; Potency, µM (doses to about 102 µM), without a hit: at the top dose activity, negative = inhibition, hits mostly inhibitors; hit rate 8.8% among 350,000; AID 504332, 2011; also: % is scaled to controls: 0 for no effect and ±100 for the full control effect; nearly all actives have a fitted effect of over 75% in size
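G9a (20 nM) preincubated 15 min RT with compounds, then 500 nM biotinylated H3K9 peptide and 20 uM SAM added; 2 h RT reaction. Monomethyl-H3K9 product detected by AlphaScreen with anti-H3K9me1 antibody, streptavidin donor and anti-rabbit IgG acceptor beads.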
HP1b binding inh = HTS for Inhibitors of HP1-beta Chromodomain Interactions with Methylated Histone Tails; Chromobox protein homolog 1 (Homo sapiens), P83916; Potency, µM (highest dose often 114 µM), without a hit: top-dose activity change, negative = inhibition, usual class: inhibitors; AlphaScreen HP1-beta / biotin-H3K9me3 peptide binding; hit rate 0.56% among 390,000; also: nearly all actives have a fitted effect of over 70% in size
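HP1-beta protein (50 nM final) preincubated 30 min at room temperature with biotinylated H3(1-18)K9me3 peptide (50 nM) in PBS pH 7.4, 0.01% Tween-20, then compound added for 30 min. AlphaScreen streptavidin donor/nickel chelate acceptor beads (10 ug/mL final), 30 min dark, luminescence read.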
BAZ2B inh = qHTS Assay for Inhibitors of BAZ2B | Potency, µM (titrated, usually from 114 µM), inactives show at the top dose activity change, negative = inhibition, actives largely listed as inhibitors | hit rate 4.4% among 360,000 | AlphaScreen BAZ2B-H3K14Ac peptide displacement; also: % is scaled to controls: 0 for no effect and ±100 for the full control effect; nearly all actives have a fitted effect of over 60% in size
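BAZ2B (50 nM) with biotin-H3(5-23)K14Ac peptide (50 nM) in PBS pH 7.4, 0.01% Tween-20, preformed 30 min, then compound 30 min at room temperature; top concentration 110uM. AlphaScreen streptavidin donor/nickel chelate acceptor beads (10 ug/mL final), 20 min dark, signal read.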
PLK1 PBD block = qHTS for Inhibitors of PLK1-PDB (polo-like kinase 1 - polo-box domain): Primary Screen; Serine/threonine-protein kinase PLK1 (Homo sapiens), P53350; Plk1 PBD binding of FITC phosphopeptide, fluorescence polarization; hit rate 2.8% among 360,000; Potency, µM, inactives show max response, negative = inhibition, most hits filed as inhibitors; also: series mostly up to about 57 µM; % is scaled to controls: 0 for no effect and ±100 for the full control effect; nearly all actives have a fitted effect of over 65% in size
An asterisk follows results filed as active; ? = inconclusive; · = no result given; [ ] = remark or other dose. Calls follow the shape of the dose curve; as a rule, active = well fitted curve in the direction sought with a large enough effect; inconclusive = small, poorly fitted or top-dose-only effect, or another doubt; inactive = no such curve, though single readings can be large; an effect the other way counts as inactive or inconclusive. Potency is read from the fitted curve at half-maximal effect.

SMILES	JMJD2A Tudor inh	VDR inh	G9a block	HP1b binding inh	BAZ2B inh	PLK1 PBD block
Cc1ncc(S(=O)(=O)c2ccccc2)c(-c2ccc(Cl)cc2Cl)n1	-14%	16%	-3%[59 µM]	28%	-7%	2%
CCc1ccc(-n2nnc(-c3nc(-c4cccs4)no3)c2N)cc1	-1%	17%	4%[59 µM]	30%	-1%	·
Fc1ccc(/C=N\Nc2cccc(F)c2)cc1	-15%	2%	·	23%	3%	-6%
O=C(CCn1nnc2ccccc21)N1CCC(O)(c2cccc(F)c2)CC1	50µM*	?	8%	-11%	-2%	27µM*
CC(C)(C)C(=O)Cn1c(=O)n(-c2ccc(Cl)c(Cl)c2)c(=O)c2c3c(sc21)CCCC3	-14%	-4%	-44%[59 µM]	22%	-15%	·
O=S(=O)(c1cc(Br)c(Br)s1)N1CCN(c2ccccc2)CC1	3%	20%	-6%[59 µM]	54%	5%	·
O=S(=O)(Nc1ncnc2sc3c(c12)CCC3)c1ccc(Cl)s1	-34%	-6%	10µM*	20%	?	?
Cc1c(C(=O)N(C)C)c2ccc(Cl)cc2n1O	-9%	26%	3.2µM*	13%	4%	-23%
COc1cc(CN2CCN(S(=O)(=O)c3ccc(NC(C)=O)cc3)CC2)cc(OC)c1OC	22µM*	7%	25µM*	?	50µM*	·
COc1ccc(CCN2C(=O)NC(NC(=O)CC(C)C)(C(F)(F)F)C2=O)cc1OC (stereo not given)	-23%	-7%	-6%[59 µM]	8%	-7%	-9%
COc1ccc(NS(=O)(=O)c2ccc(N3CCCC3)c(NC(=S)Nc3ccc(SC(F)F)cc3)c2)cc1	56µM*	?	?	11µM*	?	4.7µM*
C=CCn1c(SCC(=O)Nc2ccc(F)cc2F)nnc1-c1cnccn1	-11%	4%	26%	14%	1%	-9%
COc1ccc(C)cc1NC(=O)C(c1ccccc1)N1CCNC(=O)C1 (stereo not given)	·	·	50µM*	·	-9%	·
COc1ccc(/C=N/n2cncn2)cc1COc1ccc(NC(C)=O)cc1	50µM*	?	2%[12.7 µM]	-4%	7%	27µM*
C#CCOCCOCCOCCNc1nc(N2CCN(C(=O)[C@H](CCC(=O)O)n3cc(C(N)Cc4ccc(O)cc4)nn3)CC2)nc(N2CCN(C(=O)[C@H](Cc3ccc(O)cc3)n3cc(C(N)[C@H](C)CC)nn3)CC2)n1 (stereo not given in full)	·	·	-26%[12.7 µM]	·	50µM*	·
Cc1ccc(SCCCCN2CCNCC2)cc1	11µM*	-14%	8.9µM*	12%	40µM*	17µM*
Cc1ccc(-c2csc(Nc3ccc(C(=O)O)cc3)[n+]2Cc2ccccc2)cc1	40µM*	-6%	15%	-26%	-38%	?
Clc1ccc2nc(CN3CCCCCC3)cn2c1	89µM*	-2%	3%[0.0925 µM]	34%	?	-4%
CCCCCCCCN=C(N)c1ccc(C(=O)OCC2CCCCC2)cc1	·	0%	·	·	·	·
CSCC[C@H](NC(=O)OC(C)(C)C)c1nnc(SCC=C(C)C)o1	-27%	-10%	50µM*	16%	-4%	-2%
S=C(Nc1cccc(Cl)c1)NC1CCCCC1	-4%	-13%	44%	49%	4%	-4%
COc1ccc2nc(NC(=O)Cc3ccc(OC)c(S(=O)(=O)N4CCOCC4)c3)sc2c1	-11%[11.4 µM]	-7%	79µM*	-23%	-8%	?
N#CCCn1c(=O)cnc2cnc(N3CCNCC3)nc21	·	-2%	-1%[12.7 µM]	·	·	·
Cc1c(C(=O)OC(C)C)sc(NC(=O)C2c3ccccc3Oc3ccccc32)c1C(=O)OC(C)C	-12%	-17%	-23%[59 µM]	10%	-9%	·
Cc1c(/C=N/NC(=O)c2cccnc2)c2ccccn2c1C(=O)c1ccc(F)cc1	·	·	31%[59 µM]	·	-4%	·
SMILES	JMJD2A Tudor inh	VDR inh	G9a block	HP1b binding inh	BAZ2B inh	PLK1 PBD block
Cc1ccnc(SCC(=O)N2CCN(C(c3ccccc3)c3ccccc3)CC2)n1	-18%	-12%	45µM*	36%	-2%	-19%
CC1(C(=O)NS(=O)(=O)c2cccc(F)c2)CCN1C(=O)Cc1ccccc1 (stereo not given)	·	·	·	·	·	6%
Cc1c(C)n(CCc2ccccc2)c2ncnc(NCCCN(C)C)c12	?	-6%	-19%[2.33 µM]	?	45µM*	1%
O=C(c1cccnc1)N1C2C=CC(C2)C1(C(F)(F)F)C(F)(F)F (stereo not given)	71µM*	-6%	-6%[59 µM]	-18%	?	-16%
Cn1nc(C(=O)O)c(=O)n(C)c1=O	89µM*	-23%	·	-39%	·	27µM*
O=C(c1cc(-c2ccco2)nc2ccccc12)N1CCCC(C(F)(F)F)C1 (stereo not given)	40µM*	?	13%[12.7 µM]	-18%	50µM*	?
CC1(c2ccc(F)cc2)OC(=O)c2c1ccc1ccccc21 (stereo not given)	·	·	·	·	·	-1%
Cc1ccccc1NC(=O)CSc1nc(O)cc(=O)n1C	-5%	-3%	-8%	9%	0%	0%
Fc1ccccc1Nc1nc(Cl)nc(Cl)n1	?	71µM*	6%[59 µM]	-12%	0%	19µM*
COc1cc(OC)c(OC)cc1CN1CCN(Cc2ccco2)CC1	22µM*	-22%	35µM*	-11%	79µM*	-10%
COc1c(Br)cc2c(C)c(C(=O)O)oc2c1Br	?	-2%	-15%	20%	3%	0%
COc1ccc(C(CNC(=O)CSc2ccccc2C)N(C)C)cc1 (stereo not given)	-23%	9%	-5%	-4%	-8%	-29%
CC(C)C(=O)Nc1cccc(NC(=S)NC(=O)c2ccccc2Cl)c1	-30%	-12%	-50%[59 µM]	34%	-22%	-9%
CC(C)(C)OC(=O)N[C@@H](Cc1ccccc1)[C@H](O)c1ccco1	-21%	-16%	37%[12.7 µM]	35%	13%	-7%
CCOCCCNC(=O)c1[nH]c2cc(OC)ccc2c1Sc1ccccc1	?	5%	-40%[59 µM]	6%	-14%	·

Screening data from PubChem BioAssay.
